# Where two headings read alike, the source gives them in different places.
# Key:
# SLK = conditions: read-out: apparent Kd, n = 1
# STK10 = conditions: read-out: apparent Kd, n = 1
substance,measurement,setting,value
Lestaurtinib,potency estimated from few doses,"SLK; compound concentrations:100 nM and 1000 nM (sheet 'Lestaurtinib' of Supplementary Table 1),run:Lestaurtinib_02577_R2,Plate:MR016",1320 nM
same,potency estimated from few doses,"SLK; compound concentrations:100 nM and 1000 nM (sheet 'Lestaurtinib' of Supplementary Table 1),run:Lestaurtinib_02577_R3,Plate:MR016",997 nM
same,potency estimated from few doses,"SLK; compound concentrations:100 nM and 1000 nM (sheet 'Lestaurtinib' of Supplementary Table 1),run:Lestaurtinib_02584_R2,Plate:MR017",1320 nM
same,potency estimated from few doses,"SLK; compound concentrations:100 nM and 1000 nM (sheet 'Lestaurtinib' of Supplementary Table 1),run:Lestaurtinib_02584_R3,Plate:MR017",1580 nM
same,potency estimated from few doses,"SLK; compound concentrations:100 nM and 1000 nM (sheet 'Lestaurtinib' of Supplementary Table 1),run:Lestaurtinib_02601_R1,Plate:MR018",1760 nM
same,potency estimated from few doses,"SLK; compound concentrations:100 nM and 1000 nM (sheet 'Lestaurtinib' of Supplementary Table 1),run:Lestaurtinib_02601_R3,Plate:MR018",1400 nM
same,potency estimated from few doses,"SLK; compound concentrations:100 nM and 1000 nM (sheet 'Lestaurtinib' of Supplementary Table 1),run:Lestaurtinib_02606_R2,Plate:MR019",1320 nM
same,potency estimated from few doses,"SLK; compound concentrations:100 nM and 1000 nM (sheet 'Lestaurtinib' of Supplementary Table 1),run:Lestaurtinib_02624_R1,Plate:MR020",1810 nM
same,potency estimated from few doses,"SLK; compound concentrations:100 nM and 1000 nM (sheet 'Lestaurtinib' of Supplementary Table 1),run:Lestaurtinib_02624_R2,Plate:MR020",1130 nM
same,potency estimated from few doses,"SLK; compound concentrations:100 nM and 1000 nM (sheet 'Lestaurtinib' of Supplementary Table 1),run:Lestaurtinib_02741_R3,Plate:MR023",1440 nM
same,potency estimated from few doses,"SLK; compound concentrations:100 nM and 1000 nM (sheet 'Lestaurtinib' of Supplementary Table 1),run:Lestaurtinib_02748_R2,Plate:MR024",1330 nM
same,potency estimated from few doses,"SLK; compound concentrations:100 nM and 1000 nM (sheet 'Lestaurtinib' of Supplementary Table 1),run:Lestaurtinib_02752_R3,Plate:MR025",1330 nM
same,potency estimated from few doses,"SLK; compound concentrations:100 nM and 1000 nM (sheet 'Lestaurtinib' of Supplementary Table 1),run:Lestaurtinib_02765_R1,Plate:MR026",1320 nM
same,potency estimated from few doses,"SLK; compound concentrations:100 nM and 1000 nM (sheet 'Lestaurtinib' of Supplementary Table 1),run:Lestaurtinib_02765_R2,Plate:MR026",1130 nM
same,potency estimated from few doses,"SLK; compound concentrations:100 nM and 1000 nM (sheet 'Lestaurtinib' of Supplementary Table 1),run:Lestaurtinib_02766_R2,Plate:MR027",1150 nM
same,potency estimated from few doses,"SLK; compound concentrations:100 nM and 1000 nM (sheet 'Lestaurtinib' of Supplementary Table 1),run:Lestaurtinib_02768_R1,Plate:MR028",1300 nM
same,potency estimated from few doses,"SLK; compound concentrations:100 nM and 1000 nM (sheet 'Lestaurtinib' of Supplementary Table 1),run:Lestaurtinib_02768_R2,Plate:MR028",1400 nM
same,potency estimated from few doses,"SLK; compound concentrations:100 nM and 1000 nM (sheet 'Lestaurtinib' of Supplementary Table 1),run:Lestaurtinib_02795_R1,Plate:MR022",1610 nM
same,potency estimated from few doses,"SLK; compound concentrations:100 nM and 1000 nM (sheet 'Lestaurtinib' of Supplementary Table 1),run:Lestaurtinib_02795_R2,Plate:MR022",1360 nM
same,potency estimated from few doses,"SLK; compound concentrations:100 nM and 1000 nM (sheet 'Lestaurtinib' of Supplementary Table 1),run:Lestaurtinib_02795_R3,Plate:MR022",1530 nM
same,potency estimated from few doses,"SLK; compound concentrations:100 nM and 1000 nM (sheet 'Lestaurtinib' of Supplementary Table 1),run:Lestaurtinib_02802_R1,Plate:MR029",1150 nM
same,potency estimated from few doses,"SLK; compound concentrations:100 nM and 1000 nM (sheet 'Lestaurtinib' of Supplementary Table 1),run:Lestaurtinib_02802_R2,Plate:MR029",964 nM
same,potency estimated from few doses,"SLK; compound concentrations:100 nM and 1000 nM (sheet 'Lestaurtinib' of Supplementary Table 1),run:Lestaurtinib_02802_R3,Plate:MR029",1350 nM
same,potency estimated from few doses,"SLK; compound concentrations:100 nM and 1000 nM (sheet 'Lestaurtinib' of Supplementary Table 1),run:Lestaurtinib_03172_R2,Plate:MR031",1460 nM
same,potency estimated from few doses,"SLK; compound concentrations:100 nM and 1000 nM (sheet 'Lestaurtinib' of Supplementary Table 1),run:Lestaurtinib_03172_R3,Plate:MR031",914 nM
same,potency estimated from few doses,"SLK; compound concentrations:100 nM and 1000 nM (sheet 'Lestaurtinib' of Supplementary Table 1),run:Lestaurtinib_03252_R1,Plate:MR032",1350 nM
same,potency estimated from few doses,"SLK; compound concentrations:100 nM and 1000 nM (sheet 'Lestaurtinib' of Supplementary Table 1),run:Lestaurtinib_03252_R2,Plate:MR032",1400 nM
same,potency estimated from few doses,"SLK; compound concentrations:100 nM and 1000 nM (sheet 'Lestaurtinib' of Supplementary Table 1),run:Lestaurtinib_03260_R1,Plate:MR033",1930 nM
same,potency estimated from few doses,"SLK; compound concentrations:100 nM and 1000 nM (sheet 'Lestaurtinib' of Supplementary Table 1),run:Lestaurtinib_03260_R2,Plate:MR033",1930 nM
same,potency estimated from few doses,"SLK; compound concentrations:100 nM and 1000 nM (sheet 'Lestaurtinib' of Supplementary Table 1),run:Lestaurtinib_03260_R3,Plate:MR033",1310 nM
same,potency estimated from few doses,"STK10; compound concentrations:100 nM and 1000 nM (sheet 'Lestaurtinib' of Supplementary Table 1),run:Lestaurtinib_02339_R1,Plate:MR001",179 nM
same,potency estimated from few doses,"STK10; compound concentrations:100 nM and 1000 nM (sheet 'Lestaurtinib' of Supplementary Table 1),run:Lestaurtinib_02339_R2,Plate:MR001",158 nM
same,potency estimated from few doses,"STK10; compound concentrations:100 nM and 1000 nM (sheet 'Lestaurtinib' of Supplementary Table 1),run:Lestaurtinib_02339_R3,Plate:MR001",80.5 nM
same,potency estimated from few doses,"STK10; compound concentrations:100 nM and 1000 nM (sheet 'Lestaurtinib' of Supplementary Table 1),run:Lestaurtinib_02364_R2,Plate:MR002",140 nM
same,potency estimated from few doses,"STK10; compound concentrations:100 nM and 1000 nM (sheet 'Lestaurtinib' of Supplementary Table 1),run:Lestaurtinib_02364_R3,Plate:MR002",142 nM
same,potency estimated from few doses,"STK10; compound concentrations:100 nM and 1000 nM (sheet 'Lestaurtinib' of Supplementary Table 1),run:Lestaurtinib_02367_R3,Plate:MR003",144 nM
same,potency estimated from few doses,"STK10; compound concentrations:100 nM and 1000 nM (sheet 'Lestaurtinib' of Supplementary Table 1),run:Lestaurtinib_02407_R1,Plate:MR005",113 nM
same,potency estimated from few doses,"STK10; compound concentrations:100 nM and 1000 nM (sheet 'Lestaurtinib' of Supplementary Table 1),run:Lestaurtinib_02422_R1,Plate:MR006",162 nM
same,potency estimated from few doses,"STK10; compound concentrations:100 nM and 1000 nM (sheet 'Lestaurtinib' of Supplementary Table 1),run:Lestaurtinib_02422_R2,Plate:MR006",47 nM
same,potency estimated from few doses,"STK10; compound concentrations:100 nM and 1000 nM (sheet 'Lestaurtinib' of Supplementary Table 1),run:Lestaurtinib_02437_R1,Plate:MR007",142 nM
same,potency estimated from few doses,"STK10; compound concentrations:100 nM and 1000 nM (sheet 'Lestaurtinib' of Supplementary Table 1),run:Lestaurtinib_02437_R3,Plate:MR007",18.2 nM
same,potency estimated from few doses,"STK10; compound concentrations:100 nM and 1000 nM (sheet 'Lestaurtinib' of Supplementary Table 1),run:Lestaurtinib_02438_R2,Plate:MR008",137 nM
same,potency estimated from few doses,"STK10; compound concentrations:100 nM and 1000 nM (sheet 'Lestaurtinib' of Supplementary Table 1),run:Lestaurtinib_02443_R1,Plate:MR009",141 nM
same,potency estimated from few doses,"STK10; compound concentrations:100 nM and 1000 nM (sheet 'Lestaurtinib' of Supplementary Table 1),run:Lestaurtinib_02443_R3,Plate:MR009",154 nM

# Reference: publication PMC11062922 (Nature Chemical Biology, 2023)
